Assay outcomes from PubChem.
Shown are actives, neighbours in structure and some others; about 1.1% of the full set was active somewhere.
STK33 kin inh: blocks human STK33 kinase activity; ADP-Glo luminescence, MBP substrate; 0.44% of 27,000 active; AID 2322; inhibition, % at 12.5 µM; Q9BYT3; in the data active = inhibition above about 20%
Target sequence (Q9BYT3 whole entry, looked up): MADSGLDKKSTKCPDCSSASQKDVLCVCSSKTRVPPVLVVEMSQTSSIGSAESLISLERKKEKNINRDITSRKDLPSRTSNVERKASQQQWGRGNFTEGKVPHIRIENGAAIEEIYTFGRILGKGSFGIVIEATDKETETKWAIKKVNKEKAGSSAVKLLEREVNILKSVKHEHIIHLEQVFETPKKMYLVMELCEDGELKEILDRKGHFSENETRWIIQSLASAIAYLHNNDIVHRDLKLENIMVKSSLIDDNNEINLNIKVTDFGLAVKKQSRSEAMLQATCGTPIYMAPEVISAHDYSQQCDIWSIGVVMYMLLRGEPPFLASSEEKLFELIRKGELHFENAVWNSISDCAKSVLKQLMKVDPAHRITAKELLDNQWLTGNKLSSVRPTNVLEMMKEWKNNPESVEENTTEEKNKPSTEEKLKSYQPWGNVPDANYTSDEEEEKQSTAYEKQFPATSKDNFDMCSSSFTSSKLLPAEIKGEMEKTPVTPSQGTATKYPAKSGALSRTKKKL
ID4 SMM: binders of human ID4 protein; P47928; small molecule microarray, Flag-ID4 binding, fluorescence F/B; calls only; 1.2% of 31,000 active; call rule not given here;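 note: a binder raises fluorescence above local background on the spot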
Numbers without * were called inactive; i = inactive; . = not tested or not shown; + = active, no number.

SMILES	STK33 kin inh	ID4 SMM
C[C@H]1CN([C@@H](C)CO)C(=O)c2cc(C3=CCCCC3)cnc2O[C@@H]1CN(C)Cc1ccccc1	.	i
O=C(O)CCC(=O)Nc1ccc(-c2nc3ccc(C(=O)c4ccccc4)cc3[nH]2)cc1	3	+
O=C(O)C[C@H]1C[C@@H]2c3cc(NC(=O)CC4CC4)ccc3O[C@@H]2[C@@H](CO)O1	.	i
COc1ccc(N2C(=O)CC(SCCc3nc4ccccc4[nH]3)C2=O)cc1 (configuration not stated)	0	i
O=c1c(O)c(-c2ccccc2)oc2cc(O)ccc12	32*	i
Cc1cccnc1NC(=O)C(C)Oc1ccccc1 (configuration not stated)	4	i
CCC(=O)Nc1ccc2nc(SCc3ccccc3C#N)sc2c1	0	i
Cc1ccc(-c2nc(SCC(=O)c3ccccc3)n[nH]2)cc1	-1	i
N#Cc1cccc(NC(=O)CCCN2C(=O)c3ccccc3C2=O)c1	0	+
COc1cc(N)c(Cl)cc1C(=O)NC1CCN(Cc2ccccc2)CC1	1	.
O=C1CC2(CCCC2)CC(=O)N1CCCCN1CCN(c2ncccn2)CC1	1	i
COCCOC(=O)N1C(=O)[C@@]2(c3ccccc31)[C@H](c1ccccc1OCCO)N1[C@H](c3ccccc3)[C@H](c3ccccc3)OC(=O)[C@H]1[C@@H]2C(N)=O	8	+
COc1ccc(C(=O)CSc2n[nH]c(-c3ccc(C)cc3)n2)cc1	-1	+
C[C@H]1CN([C@@H](C)CO)C(=O)Cc2cc(NC(=O)Cc3ccccc3)ccc2O[C@H]1CN(C)C(=O)Nc1ccccc1	0	+
Cc1cccc(C(C)C)c1NC(=O)CN(C1CCCCC1)S(C)(=O)=O	1	i
CNC[C@@H]1Oc2c(NC(=O)c3ccc(-c4nccs4)cc3)cccc2C(=O)N([C@H](C)CO)C[C@H]1C	.	+
C[C@@H]1CN([C@H](C)CO)C(=O)c2cc(C#CC3CCCC3)cnc2O[C@H]1CN(C)C(=O)C1CCCCC1	.	i
CC1(C(=O)NCCCn2ccnc2)CC1(Cl)Cl (configuration not stated)	1	i
COc1ccc(S(=O)(=O)N2CCN(Cc3ccc(OCCO)cc3)CC2)cc1	-1	+
Cc1nnc(SCC(=O)Nc2ccc(Oc3ccccc3)cc2)s1	1	i
O=C(/C=C/c1ccccc1)c1ccc(O)cc1	27*	.
C[C@@H]1CN([C@@H](C)CO)C(=O)c2cc(-c3ccccc3)cnc2O[C@H]1CN(C)C(=O)c1cccc(F)c1	.	i
NC(=O)CN1CCN(CCN2C(=O)c3cccc4cccc(c34)C2=O)CC1	-1	+
Cc1ccccc1-c1cnc2c(c1)C(=O)N([C@@H](C)CO)C[C@@H](C)[C@H](CN(C)Cc1cncnc1)O2	.	i
COc1ccc2nc(Nc3nc(C)c(CCC(C)C)c(=O)[nH]3)nc(C)c2c1	0	i
SMILES	STK33 kin inh	ID4 SMM
COc1ccc(CNC(=O)C[C@@H]2C[C@H]3c4cc(NC(=O)CN(C)C)ccc4O[C@H]3[C@H](CO)O2)cc1	.	i
Cc1ccc(NC(=O)c2ccc(CSc3nnc(-c4ccc(NC(=O)c5ccccc5Cl)cc4)n3C)cc2)cc1	4	i
Cc1nc(C(N)=NC(=O)c2ccc(OC(F)(F)F)cc2)cs1	-2	.
CCOc1ccccc1OCC(=O)Nc1ccccc1[N+](=O)[O-]	-3	i
CNC[C@@H]1Oc2ccc(NS(C)(=O)=O)cc2C(=O)N([C@@H](C)CO)C[C@@H]1C	-1	.
COc1ccccc1C1=NOC(Cn2c(NCc3ccccc3)nc3c2c(=O)n(C)c(=O)n3C)C1 (configuration not stated)	3	+
CCN(CC(=O)Nc1ccccc1F)S(=O)(=O)c1ccc2ccccc2c1	0	i
COc1c(O)cc2oc(-c3ccc(O)cc3)cc(=O)c2c1O	15	.
Cc1c(C(=O)C2C(=O)C(=O)N(Cc3cccnc3)C2c2ccccn2)cnn1-c1ccccc1 (configuration not stated)	1	+
C[C@H]1CN([C@@H](C)CO)C(=O)c2cc(NS(=O)(=O)c3ccc(F)cc3)ccc2O[C@@H]1CN(C)C(=O)Nc1ccc2c(c1)OCO2	3	.
COc1ccccc1NC(=O)C1CC(=O)n2c(nc3ccccc32)N1 (configuration not stated)	-3	i
CCOc1ccc(-c2nnc(SCC(=O)O)n2-c2ccccc2)cc1	10	i
O=C(CN1CCN(S(=O)(=O)c2cccc([N+](=O)[O-])c2)CC1)Nc1cc(Cl)ccc1Cl	0	i
COC(=O)C[C@H]1C=C[C@@H](NS(=O)(=O)c2ccccc2F)[C@H](CO)O1	.	i
COc1ccc(S(=O)(=O)Nc2ccc3c(c2)CC(=O)N([C@@H](C)CO)C[C@@H](C)[C@@H](CN(C)S(=O)(=O)c2ccc(OC)cc2)O3)cc1	-1	i
Cc1ccc(-c2nnc(N3CCN(C(=O)CSc4nc5ccccc5o4)CC3)c3ccccc23)cc1	1	i
O=C(NCc1ccc(F)cc1)[C@H]1C[C@H]2C(=O)N[C@@H](Cc3ccccc3)C(=O)N2[C@H]1c1cccc(OCCO)c1	5	+
COc1ccc(NC(=O)NCCc2ccccc2OC)c(OC)c1	2	i
O=C1c2ccccc2S(=O)(=O)N1CCCCN1CCN(c2ncccn2)CC1	.	+
O=c1cc(-c2ccc(O)cc2)oc2cc(O[C@@H]3O[C@H](CO)[C@@H](O)[C@H](O)[C@H]3O[C@H]3OC[C@](O)(CO)[C@H]3O)ccc12	0	.
O=C(C[C@@H]1CC[C@@H](NS(=O)(=O)c2ccccc2)[C@@H](CO)O1)NCCN1CCCCC1	.	+
C[C@@H]1CN([C@@H](C)CO)C(=O)c2cccc(N(C)C)c2O[C@H]1CN(C)S(=O)(=O)c1ccc(Cl)cc1	.	i
O=C(CS)NCCCCCCNC(=O)[C@H]1C[C@H]2C(=O)NCC(=O)N2[C@H]1c1cccc(OCCO)c1	-2	.
O=c1[nH]c2ccccc2c(=O)n1CCCO	16	i
C[C@@H]1O[C@@H](O[C@@H]2[C@@H](O)[C@H](O[C@@H]3[C@@H](O)[C@@H](O)[C@H](O[C@H]4[C@H](OC(=O)[C@]56CCC(C)(C)C[C@H]5C5=CCC7[C@@]8(C)C[C@H](O)[C@H](O[C@@H]9O[C@H](C(=O)O)[C@@H](O)[C@H](O)[C@H]9O)[C@@](C)(CO)C8[C@H](O)C[C@@]7(C)[C@]5(C)C[C@H]6O)OC[C@H](O)[C@@H]4O)O[C@H]3C)OC[C@H]2O)[C@H](O)[C@H](O)[C@H]1O (some centres not stated)	23*	i
SMILES	STK33 kin inh	ID4 SMM
O=C(CCc1ccc(O)cc1)c1c(O)cc(O)cc1O	35*	.
O=C(NC(=S)Nc1ccc(Cl)c(C(=O)O)c1)c1cccc(COc2ccccc2)c1	-1	+
O=C(NCc1cccnc1)c1cc(-c2ccccc2)on1	7	i
COc1ccc([C@@H]2CC(=O)c3c(O)cc(O)cc3O2)cc1O	1	.
O=C(C[C@@H]1CC[C@@H](NC(=O)c2ccc(F)cc2)[C@@H](CO)O1)NCCc1ccccc1	.	i
C[C@H]1CN([C@@H](C)CO)C(=O)c2cc(NS(=O)(=O)c3cn(C)cn3)ccc2O[C@H]1CN(C)C(=O)NC1CCCCC1	1	i
CNC[C@@H]1Oc2ccc(NS(=O)(=O)c3ccccc3)cc2CC(=O)N([C@@H](C)CO)C[C@H]1C	.	+
Cc1occc1C(=O)Nc1sc2c(c1C(=O)NCc1cccnc1)CCCC2	4	+
COC(=O)C[C@H]1C=C[C@@H](NS(=O)(=O)c2ccccc2F)[C@@H](CO)O1	.	i
C[C@@H]1CCCCO[C@@H](CN(C)C)[C@@H](C)CN([C@H](C)CO)C(=O)c2cc(NC(=O)C3CCCCC3)ccc2O1	-4	i
C[C@H](CO)N1C[C@H](C)[C@H](CN(C)C(=O)c2cccc(F)c2)Oc2ncc(-c3ccccc3)cc2C1=O	.	+
CCn1c(SCC(=O)Nc2cccc(C)c2C)nnc1-c1cccs1	0	i
